Test results reported in PubChem BioAssay AID1159580 (chemical genetic matrix, 2015).
Several values for one entry are separate records, joined by “and”; a condition that tells them apart may be missing. Identical values can stand only once. The whole screen tested about 5,500 compounds, of which about 2,000 (36%) were called active. About 18% were inconclusive and are not listed. Rule as the data show it: active = normalized growth mostly below about 0.91 (no sharp cut-off); inconclusive = no clear call, values can overlap the other calls; inactive = mostly above about 0.92. The list shows a part of the results.

Test: chemical genetic growth profiling, strain panel (AID 1159580);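 also: tested at 20 µM; growth read once vehicle control cultures reached saturation at 30 °C; 1 = growth at the plate median or of vehicle wells; lower values mean less growth of the strain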
Settings: S. cerevisiae deletion strains, growth OD

Measured: normalized growth

CCCc1nc2c(C)cc(-c3nc4ccccc4n3C)cc2n1Cc1ccc(-c2ccccc2C(=O)O)cc1
inactive: locus YAL013W, strain DEP1, active compounds read low 1.01 | locus YAL021C, strain ccr4, active compounds read low 1.02 | locus YAL026C, strain drs2, active compounds read low 1 | locus YAL030W, strain snc1, active compounds read low 1.01 | locus YBL061C, strain skt5, active compounds read low 1.01 | locus YBR009C, strain hhf1, active compounds read low 1.01 | locus YBR021W, strain FUR4, active compounds read low 0.992 | locus YBR023C, strain chs3, active compounds read low 1.01 | locus YBR171W, strain sec66, active compounds read low 1.02 | locus YBR229C, strain ROT2, active compounds read low 1 | locus YBR231C, strain swc5, active compounds read low 1.02 | locus YBR279W, strain paf1, active compounds read low 1.01 | locus YCL011C, strain gbp2, active compounds read low 1.01 | locus YCL016C, strain dcc1, active compounds read low 1 | locus YCL029C, strain bik1, active compounds read low 1.01 | locus YCL069W, strain vba3, active compounds read low 1.02 | locus YCR088W, strain abp1, active compounds read low 1.02 | locus YDL005C, strain med2, active compounds read low 1.02 | locus YDL035C, strain GPR1, active compounds read low 0.98 | locus YDL040C, strain nat1, active compounds read low 1.01 | locus YDL074C, strain BRE1, active compounds read low 0.997 | locus YDL101C, strain DUN1, active compounds read low 0.999 | locus YDL134C, strain PPH21, active compounds read low 1 | locus YDL185W, strain tfp1, active compounds read low 1.01 | locus YDL192W, strain arf1, active compounds read low 1.02 | locus YDR001C, strain nth1, active compounds read low 1.02 | locus YDR069C, strain doa4, active compounds read low 1.03 | locus YDR101C, strain arx1, active compounds read low 0.989 | locus YDR137W, strain rgp1, active compounds read low 0.975 | locus YDR150W, strain NUM1, active compounds read low 1.01 | locus YDR159W, strain sac3, active compounds read low 0.978 | locus YDR162C, strain NBP2, active compounds read low 1.01 | locus YDR195W, strain ref2 1.06 | locus YDR297W, strain sur2, active compounds read low 1.01 | locus YDR318W, strain mcm21, active compounds read low 1 | locus YDR334W, strain swr1, active compounds read low 1.02 | locus YDR335W, strain msn5, active compounds read low 1.03 | locus YDR388W, active compounds read low 1.02 | locus YDR392W, strain spt3, active compounds read low 0.829 | locus YDR502C, strain sam2, active compounds read low 1 | locus YEL003W, strain gim4, active compounds read low 1.02 | locus YEL037C, strain rad23, active compounds read low 1.02 | locus YEL061C, strain CIN8 (second series), active compounds read low 1.02 | locus YEL061C, strain CIN8, active compounds read low 1.01 | locus YER015W, strain faa2, active compounds read low 1.01 | locus YER016W, strain bim1, active compounds read low 1.01 | locus YER110C, active compounds read low 1.02 | locus YER111C, strain swi4, active compounds read low 1.01 | locus YER155C, strain BEM2 (second series), active compounds read low 0.926 | locus YER155C, strain BEM2, active compounds read low 1 | locus YER167W, strain BCK2, active compounds read low 0.998 | locus YFR010W, strain ubp6, active compounds read low 1.03 | locus YGL078C, strain dbp3, active compounds read low 1.01 | locus YGL086W, strain mad1, active compounds read low 0.988 | locus YGL167C, strain pmr1, active compounds read low 1.02 | locus YGL173C, strain kem1, active compounds read low 1.01 | locus YGL227W, strain vid30, active compounds read low 1.01 | locus YGL240W, strain doc1, active compounds read low 1.01 | locus YGL248W, strain PDE1, active compounds read low 0.994 | locus YGL253W, strain hxk2, active compounds read low 1.03 | locus YGR078C, strain PAC10, active compounds read low 0.997 | locus YGR135W, strain pre9, active compounds read low 1.04 | locus YGR229C, strain SMI1, active compounds read low 1.01 | locus YGR252W, strain gcn5, active compounds read low 0.994 | locus YHR013C, strain ard1, active compounds read low 1.04 | locus YHR027C, strain rpn1, active compounds read low 1.01 | locus YHR030C, strain SLT2, active compounds read low 1 and 0.973 | locus YHR079C, strain IRE1 (second series), active compounds read low 0.997 | locus YHR079C, strain IRE1, active compounds read low 0.967 | locus YHR094C, strain hxt1, active compounds read low 1.01 | locus YHR129C, strain ARP1, active compounds read low 0.996 | locus YHR142W, strain chs7, active compounds read low 1.03 | locus YHR200W, strain rpn10, active compounds read low 1 | locus YIL066C, strain RNR3, active compounds read low 0.997 | locus YIL073C, strain SPO22, active compounds read low 1.08 | locus YIL125W, strain kgd1, active compounds read low 1 | locus YIR030C, strain dcg1, active compounds read low 1.01 | locus YJL092W, strain hpr5, active compounds read low 1.01 | locus YJL095W, strain BCK1 (second series), active compounds read low 1 | locus YJL095W, strain BCK1, active compounds read low 0.989 and 0.986 | locus YJL115W, strain asf1, active compounds read low 1.01 | locus YJL129C, strain trk1, active compounds read low 0.956 | locus YJL134W, strain LCB3, active compounds read low 1 | locus YJL154C, strain vps35, active compounds read low 1.01 | locus YJL164C, strain tpk1, active compounds read low 1 | locus YJL166W, strain qcr8, active compounds read low 1.01 | locus YJL168C, strain set2, active compounds read low 1 | locus YJL187C, strain SWE1 (second series), active compounds read low 0.995 | locus YJL187C, strain SWE1, active compounds read low 1.01
